Rows were chosen to be rich in hits. Some 8% of all compounds tested hit in one or more screens of this group.
MCF10A rerep: DNA re-replication induction in MCF 10a cells; MCF 10A DNA re-replication, Hoechst nuclear intensity, 48 h; Potency, µM (series often up to 46.1 µM), actives largely listed as activators; 2.9% of 350,000 active; AID 624296; also: nearly all actives have a fitted effect of over 50% in size
SW480 rerep: DNA re-replication induction in SW480 cells; SW480 DNA re-replication, Hoechst DNA content imaging, 48 h; Potency, µM (doses to about 46.1 µM), actives largely listed as activators; 1.8% of 340,000 active; also: nearly all actives have a fitted effect of over 55% in size
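SW480 cells exposed to compounds for 48 hr at 37 C, 5% CO2, then Hoechst-stained 40 min. Nuclear DNA content imaged by fluorescence scanning (405 nm excitation, 500-530 nm emission); re-replication scored as increased high-intensity nuclei.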
HT1080 IDH1KD tx: HT-1080 IDH1 knockdown cell toxicity (counter line). 2% of 360,000 active. Potency, µM (top dose mostly 46.1 µM), usual class: cytotoxic. HT-1080 IDH1 knockdown viability, ATP luminescence, 48 h. AID 686971
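CellTiter-Glo luminescence after 48 h compound exposure at 37 degrees C of IDH1-knockdown HT-1080 cells in 5% FBS RPMI. %Activity scaled between DMSO wells and cell-free media wells, with curves fitted and assigned curve classes.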
KB-V1 MDR tox: kills drug-selected multidrug resistant KB-V1 cells | 3.4% of 400,000 active | Potency, µM (highest dose often 46.1 µM), hits mostly cytotoxic | KB-V1 MDR cells viability, CellTiter-Glo, 72 h; also: nearly all actives have a fitted effect of over 60% in size
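Cytotoxicity toward P-gp-expressing KB-V1 cells was determined as loss of CellTiter-Glo luminescence after 72 h at 37 degrees C. Compounds were tested in quantitative HTS format across a concentration range, with curves fitted to normalized data.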
HT1080NT lethal: kills 2HG-producing HT-1080-NT fibrosarcoma cells | HT-1080-NT fibrosarcoma viability, CellTiter-Glo ATP luminescence, 48 h | Potency, µM (doses to about 46.1 µM), usual class: cytotoxic | 1.6% of 360,000 active;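 also: NT is the 2HG producing partner of a matched IDH1 knockdown line; nearly all actives have a fitted effect of over 55% in size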
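Read-out is CellTiter-Glo luminescence after 10 minutes at room temperature, following 48 hours' compound treatment of HT-1080-NT cells (750 cells/well, RPMI, 5% FBS, 37 degrees C).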
KB-3-1 tox: kills parental KB-3-1 adenocarcinoma cells; KB-3-1 viability, CellTiter-Glo ATP luminescence, 72 h; Potency, µM (titrated, usually from 46.1 µM), actives largely listed as cytotoxic; 1.4% of 400,000 active; also: nearly all actives have a fitted effect of over 60% in size
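Multi-concentration cytotoxicity screen in KB-3-1 cells grown in DMEM lacking phenol red with 10% FBS. After 72 h at 37 °C with compound, ATP-dependent luminescence was recorded.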
A number is an active result; n = inactive; u = inconclusive; x = no result shown; [ ] = remark or other dose. Calls follow the shape of the dose curve; as a rule, active = well fitted curve in the direction sought with a large enough effect; inconclusive = small, poorly fitted or top-dose-only effect, or another doubt; inactive = no such curve, though single readings can be large; an effect the other way counts as inactive or inconclusive.

SMILES | MCF10A rerep | SW480 rerep | HT1080 IDH1KD tx | KB-V1 MDR tox | HT1080NT lethal | KB-3-1 tox
COc1ccc(OCC(=O)NC2CCCCCCC2)cc1 | n | u | n | n | n | n
C/C(=N/NC(=O)CNC(=O)COc1cccc(C)c1)c1ccc(Cl)cc1 | n | n | n | n | n | n
CCCOC(=O)c1cccc(NC(=O)C(C)(C)C)c1 | n | n | n | n | n | n
C#CCOCCOCCOCCNc1nc(N2CCN(C(=O)CCCCCCCCCCNC(=O)[C@@H](CCSC)n3cc(CCO)nn3)CC2)nc(N2CCN(C(=O)CCCCCCCCCCNC(=O)[C@@H]([C@H](C)O)n3cc(C)nn3)CC2)n1 | 16µM | n | n | n | n | n
NC(C(=O)O)C1ON=C(Cl)C1O (centres undefined) | n | u | u | 1.64µM | 20.6µM | 0.326µM
O=C(Nc1ccc(S(=O)(=O)N2CCCCCC2)cc1)c1cc(=O)c2ccccc2o1 | x | x | x | n | x | n
Cc1ccc(S(=O)(=O)CC(=O)N(CCCN(C)C)c2nc3ccc(C)cc3s2)cc1 | n | n | n | n | n | n
Cc1ccc(C)c(OCC(=O)Nc2ccc3c(c2)OCO3)c1C | n | u | n | u | n | 8.2µM
Cc1[nH]c2c(C)cccc2c1CCNC(=O)C1CCCCC1C(=O)OCC(F)(F)F (centres undefined) | n | n | n | n | n | n
O=c1c2ccccc2nc(/C=C/c2cc(Br)ccc2O)n1CCCO | u | u | u | u | u | 20.6µM
COc1nc(Nc2ccc(O)cc2)nc(OC(C(F)(F)F)C(F)(F)F)n1 | n | n | n | n | n | u
CCC1=Nc2cc(C(=O)NCc3ccco3)ccc2Sc2ccc(Cl)cc21 | 3.7µM | 7.9µM | u | 1.5µM | 5.2µM | 1.5µM
CCOC(=O)c1ccc(NC(=O)Nc2nncs2)cc1 | x | x | 0.92µM | 0.33µM | 1.2µM | u
CC(C)C(Cl)=NOC(=O)Nc1ccc(F)cc1 | 3.3µM | u | 16µM | n | n | n
Fc1ccccc1CSc1nnc(-c2cnccn2)n1Cc1ccco1 | n | n | n | 18µM | n | n
Cc1cc(C)c2nc(N3CCCN(C(=O)c4ccco4)CC3)c(C#N)cc2c1 | u | n | n | n | n | n
O=C(c1cc(COc2ccc3ncccc3c2)on1)N1CCCCCC1 | n | u | u | n | 3.7µM | u
CC(=O)c1cccc(CN2CCCC(C(=O)Nc3ccc(-c4ccco4)cc3)C2)c1 (centres undefined) | u | 8.2µM | u | n | n | n
COc1cc(/C=N/NC(=O)COc2ccc(Cl)cc2)ccc1OS(=O)(=O)c1ccc(C)cc1 | n | n | u | 16.4µM | u | n
CC(O)(c1ccccc1)c1nc(-c2ccccc2)cs1 (centres undefined) | x | x | u | n | u | n
COc1ccccc1NC(=O)C1CCN(S(=O)(=O)c2cccc3nonc23)CC1 | n | n | n | n | n | n
CN(C)S(=O)(=O)c1cccc(NC(=O)COC(=O)C2CCN(C(=O)c3ccc(F)cc3)CC2)c1 | n | n | n | n | n | n
CC/C(=C\c1ccc(N(C)C)cc1)c1ccncc1 | u | u | u | 10µM | u | 21µM
CC1CCC2C(C1)c1sc(=O)[nH]c1SC2(C)C (centres undefined) | u | n | u | 18µM | u | n
Cc1cnc(-c2nnc(N(C)C(=O)C3CCOC3)s2)cn1 (centres undefined) | n | n | n | n | n | n
SMILES | MCF10A rerep | SW480 rerep | HT1080 IDH1KD tx | KB-V1 MDR tox | HT1080NT lethal | KB-3-1 tox
CCNc1nc(Oc2ccc(C(=O)OC)cc2)nc(SC)n1 | n | n | n | n | n | n
CC1(C)Cc2ccccc2-c2nnc(SCC(=O)Nc3nc4ccccc4s3)n21 | n | n | n | 3.3µM | n | u
Nc1cccc(-c2nc3ccc(C(=O)c4ccccc4)cc3[nH]2)c1 | u | 18.4µM | 10.3µM | 3.66µM | 13µM | 6.51µM
Nc1ccc(S(=O)(=O)NCC(=O)OCCOc2ccccc2)cc1[N+](=O)[O-] | 14.6µM | n | n | n | n | n
COc1ccc(N2C(=O)c3ccccc3NC2c2ccc(OC)c(Cn3cc([N+](=O)[O-])cn3)c2)cc1 (centres undefined) | n | n | n | n | n | n
CCCn1c(N)c(N(CCOC)C(=O)CCC2CCCCC2)c(=O)[nH]c1=O | n | n | n | n | n | n
CCCCN(C)S(=O)(=O)c1ccc(C(=O)N(CCN(C)C)c2nc3ccc(C)cc3s2)cc1 | n | n | n | n | n | n
COc1ccccc1NC(=O)CSc1nnc2c(n1)[nH]c1ccccc12 | x | x | x | 11.6µM | x | n
Oc1nc(Nc2ccc(F)cc2)sc1/C=C1\C=Nc2ccccc21 | 21µM | u | u | n | n | n
CCc1ccc2[nH]cc(S(=O)(=O)c3ccc(C(C)C)cc3)c(=O)c2c1 | x | x | x | n | x | u
Cc1csc(NC(=O)C2CC(=O)N(c3ccc4c(c3)OCCO4)C2)n1 (centres undefined) | n | n | n | n | n[9.24 µM] | n
O=C(CSc1nc2ccccc2[nH]1)N1CCN(c2ccccc2)CC1 | n | n | n | 16.4µM | n | n
CC(C)Oc1ccc(C(CCN)C2CCCCC2)cc1 (centres undefined) | u | u | 15µM | 16µM | 15µM | u
N#Cc1ccsc1NC(=O)COC(=O)c1ccc2ccccc2c1 | n | n | n | n | n | n
COc1ccc2[nH]c(=O)c(CN(Cc3ccco3)Cc3nnnn3Cc3ccccc3)cc2c1 | n | n | n | 7.3µM | n | n
CC(Oc1ccc(Cl)cc1Cl)c1nc(-c2ccc(NC(=O)c3cccnc3)cc2)no1 (centres undefined) | n | n | 7.3µM | n | u | n
Cc1ccc(Cn2cc(CN3CC(N4CCN(Cc5ccccc5F)CC4)CS3(=O)=O)nn2)cc1 (centres undefined) | x | x | n | 10µM | n | u
CC(C)Oc1ccc(S(=O)(=O)N2CCOCC2)cc1NC(=O)c1cc([N+](=O)[O-])ccc1N1CCOCC1 | n | u | n | n | n | n
Cc1ccc(NC(=O)c2ccc(Cl)c(NC(=O)c3cccs3)c2)cc1 | n | n | u | n | u | n
O=C(NCCCc1nc2ccccc2n1CCCOc1ccccc1)C1CCCCC1 | x | x | x | u | x | n
COc1ccc(CCc2nnc(CCC(=O)N(C)Cc3ccnc4ccccc34)o2)cc1 | n | n | 20.6µM | n | u | n
O=C(Oc1c(Cl)cc(Cl)c2cccnc12)N1CCOCC1 | n | n | n | n | n | n

Screens deposited in PubChem BioAssay by National Center for Advancing Translational Sciences (NCATS).
